Measured values reported in PubChem BioAssay AID1259249 (Broad Institute, 2017).
Several values for one entry are separate records, joined by “and”; a condition that tells them apart may be missing. Equal entries are not always repeated. About 220 (0.26%) of roughly 86,000 compounds were called active. Shown is part of a subset that was picked to be rich in actives. Unmarked numbers belong to inactive results.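 Rule for the calls: active = mean growth activity at or below -80% and every replicate also at or below -80%; inconclusive = mean at or below -80% but some replicate above -80%; inactive = mean growth activity above -80%.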

Experiment: C. difficile growth inhibitors, primary screen, HTS (AID 1259249);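 note: 0% = DMSO wells and -100% = levofloxacin 16 µg/mL wells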
Details: Clostridium difficile clinical isolate growth, OD600, 24 h; hits give low values; screened at 16 µg/mL (by protocol)

| Compound | growth activity, negative = inhibition |
| --- | --- |
| CC(=O)N(C)C[C@H]1[C@H](c2ccc(C3=CCCCC3)cc2)[C@H](CO)N1CC1CC1 | 33.9% |
| CNC(=O)C[C@@H]1CC[C@@H]2[C@@H](COc3ccc(NC(=O)c4ccc(F)cc4)cc3C(=O)N2C)O1 | 8.61% |
| CN1CCN(C(=O)C[C@H]2CC[C@H]3[C@@H](COC[C@H](O)CN3CC3CCOCC3)O2)CC1 | -4.46% and 6.12% |
| O=C(C[C@H]1C[C@@H]2c3cc(NC(=O)C4CCOCC4)ccc3O[C@@H]2[C@H](CO)O1)NCC1CC1 | -3.84% |
| COc1ccc(-c2ccc3c(c2)[C@@H]2[C@@H](CCN2C(=O)NC2CCCC2)[C@@H](CO)N3C)cc1 | -8.11% |
| O=C(NCC[C@H]1CC[C@H](NS(=O)(=O)c2cccc(F)c2)[C@H](CO)O1)C1CCCCC1 | -5.15% |
| CNC(=O)C[C@H]1CC[C@H]2[C@H](COc3ccc(NC(=O)Nc4ccc(F)cc4)cc3C(=O)N2C)O1 | -3.32% |
| CN1CCCCN2[C@@H](CO)[C@@H](c3ccc(C4=CCCC4)cc3)[C@@H]2C1 | 0.437% |
| C[C@H]1CN([C@@H](C)CO)C(=O)c2cc(C#CC3CCCC3)cnc2O[C@@H]1CN(C)C(=O)Cc1ccccn1 | -9.22% |
| COc1ccc(S(=O)(=O)N(C)C[C@@H]2OCCCC[C@H](C)Oc3ccc(NC(=O)Nc4ccccc4)cc3C(=O)N([C@H](C)CO)C[C@H]2C)cc1 | -1.33% |
| C/C=C/c1ccc([C@@H]2[C@H](CO)N(CCC(F)(F)F)C23CN(C(=O)CC)C3)cc1 | 8.71% |
| Cc1noc(C)c1S(=O)(=O)N(C)C[C@@H]1OCCCC[C@@H](C)Oc2ccc(NC(=O)c3ccccc3)cc2C(=O)N([C@H](C)CO)C[C@H]1C | 5.17% |
| C[C@@H]1CN([C@H](C)CO)S(=O)(=O)c2ccc(C3=CCCC3)cc2O[C@H]1CN(C)C(=O)CC1CC1 | 3.03% |
| COc1ccc(CN(C)C[C@@H]2OCCCC[C@@H](C)Oc3ccc(NC(=O)Nc4ccc(C(F)(F)F)cc4)cc3C(=O)N([C@H](C)CO)C[C@H]2C)cc1 | -85.2% (active) |
| Cc1ccc(S(=O)(=O)N[C@@H]2CC[C@@H](CCn3cc(C4CC4)nn3)O[C@@H]2CO)cc1 | -1.26% |
| CO[C@@H]1CN(C)C(=O)c2cc(NC(=O)C3CC3)ccc2OC[C@@H](C)N(C(=O)c2ccccc2F)C[C@@H]1C | -0.472% |
| CO[C@H]1CN(C)C(=O)c2ccc(NS(=O)(=O)c3ccccc3)cc2OC[C@H](C)N(Cc2nccs2)C[C@@H]1C | 1.37% |
| CCS(=O)(=O)N1CC2(CN(Cc3ccccc3)[C@@H](CO)c3c2c2ccc(OC)cc2n3C)C1 | 10.4% |
| Cc1ccc(-c2cnc3c(c2)C(=O)N([C@H](C)CO)C[C@H](C)[C@@H](CN(C)C(=O)c2cccc(F)c2)O3)cc1 | 0.45% |
| CCCNC(=O)N(C)C[C@H]1Oc2ncc(-c3cccc(C#N)c3)cc2C(=O)N([C@@H](C)CO)C[C@@H]1C | 2.18% |
| O=C(C[C@H]1C=C[C@H](NC(=O)Nc2cc(F)ccc2F)[C@@H](CO)O1)NCc1ccccn1 | -1.08% |
| CS(=O)(=O)N1[C@H](C#N)[C@H](c2ccccc2-c2ccc(F)cc2)[C@@H]1CO | 7% |

| Compound | growth activity, negative = inhibition |
| --- | --- |
| CN1c2ccc(-c3ccccc3F)cc2[C@H]2[C@H](CCN2C(=O)Nc2cc(F)ccc2F)[C@H]1CO | 38.2% |
| CCCC(=O)Nc1ccc2c(c1)OC[C@H](C)N(C(=O)CC)C[C@H](C)[C@@H](OC)CN(C)C2=O | -5.26% |
| CCCNC(=O)Nc1ccc2c(c1)OC[C@H](C)N(CCC(F)(F)F)C[C@H](C)[C@@H](OC)CN(C)C2=O | -16.2% |
| COc1cccc(S(=O)(=O)N2[C@@H]3CNC[C@H]2C3c2ccc(-c3ccccc3OC)cc2)c1 (stereo not given in full) | 17.5% and 1.35% |
| Cc1cccc(-c2ccc(C3[C@@H]4CN(C(=O)Nc5ccc(C(F)(F)F)cc5)C[C@H]3N4)cc2)c1 (stereo not given in full) | -94.2% (active) and -85.7% (active) |
| O=C(C[C@@H]1CC[C@@H](NC(=O)c2cccnc2)[C@H](CO)O1)NCCN1CCCCC1 | -5.37% |
| Cc1ccc(-c2ccc3c(c2)O[C@H](CN(C)C(=O)CC2CC2)[C@@H](C)CN([C@H](C)CO)S3(=O)=O)cc1 | 3.19% |
| CC(=O)Nc1ccc2c(c1)C(=O)N(C)[C@@H]1CC[C@H](CC(=O)NCc3ccccc3)O[C@H]1CO2 | 6.07% |
| N#C[C@@H]1[C@H](c2ccc(C#CC3CCCCC3)cc2)[C@@H](CO)N1S(=O)(=O)c1ccccc1 | -14.1% |
| O=C(C1CCC1)N1C[C@H]2[C@@H](c3ccccc31)[C@H](CO)N2C(=O)Nc1cccc(F)c1 | -2.73% |
| COc1ccc2c3c(n(C)c2c1)[C@H](CO)N(CC1CC1)CC31CCN(C(=O)c2ccccc2)CC1 | 22.3% |
| C[C@@H]1CCCCO[C@H](CN(C)CC2CCCCC2)[C@H](C)CN([C@H](C)CO)C(=O)c2cc(NS(=O)(=O)c3ccc(F)cc3)ccc2O1 | 11.3% |
| CO[C@@H]1CN(C)C(=O)c2cc(NC(=O)C3CCC3)ccc2OC[C@H](C)N(Cc2ccccn2)C[C@H]1C | -0.0418% |
| CNC[C@H]1OCCCC[C@H](C)Oc2ccc(NC(=O)Nc3ccc(C(F)(F)F)cc3)cc2C(=O)N([C@H](C)CO)C[C@@H]1C | 8.32% |
| O=C(Nc1cc(F)ccc1F)N1C[C@H]2[C@@H](c3ccccc31)[C@@H](CO)N2CC1CCCC1 | 8.3% |
| CO[C@H]1CN(C)C(=O)c2ccc(NC(=O)C3CCCC3)cc2OC[C@H](C)N(C(=O)CC2CC2)C[C@@H]1C | -4% |
| COc1ccccc1S(=O)(=O)N1C[C@@H]2N[C@H](C1)C2c1ccc(-c2cccc(C)c2)cc1 (stereo not given in full) | 66.4% and 49% |
| COc1ccccc1NC(=O)N1CC(=O)N2[C@H](C1)[C@H](c1ccc(C#Cc3ccccc3)cc1)[C@@H]2CO | 12.6% |
| COc1ccc2c3c(n(C)c2c1)[C@@H](CO)N(C(=O)Nc1ccccc1F)CC31CCN(C(=O)c2ccccc2F)CC1 | -1.72% |
| O=C(O)C[C@@H]1CC[C@H](NC(=O)CCN2CCCCC2)[C@H](CO)O1 | -9.12% |
| CCCC(=O)N1CC2(CN(C(=O)NC(C)C)C2)c2c([nH]c3cc(OC)ccc23)[C@@H]1CO | -10.9% |
| C/C=C/c1ccc([C@@H]2[C@@H](CO)N(C(=O)c3ccccc3)C23CN(C(C)=O)C3)cc1 | -2.56% |

| Compound | growth activity, negative = inhibition |
| --- | --- |
| CO[C@@H]1CN(C)C(=O)c2cc(NC(=O)Nc3cccc(Cl)c3)ccc2OC[C@@H](C)N(C)C[C@@H]1C | -2.08% |
| COCC(=O)N1CC(=O)N2[C@H](C1)[C@@H](c1ccc(C#Cc3cccc(OC)c3)cc1)[C@@H]2CO | -20.7% |
| C[C@H](O)C#Cc1ccc2c(c1)O[C@@H](CN(C)C(=O)C1CCCCC1)[C@H](C)CN([C@@H](C)CO)S2(=O)=O | -2.82% |
| CN1C(=O)c2cc(NC(=O)C3CC3)ccc2OC[C@@H]2O[C@H](CC(=O)NCC3CCCCC3)CC[C@@H]21 | -3.31% |
| CCC(CO)Oc1cc(NC(=O)c2ccc(Cl)cc2)c2ncn(C(C)C)c2c1 (stereo not given) | -0.177% |
| O=C(CC1CC1)N1[C@@H](CO)[C@@H](c2ccccc2)C12CN(S(=O)(=O)c1ccccc1)C2 | 1.02% |
| O=C(C[C@@H]1C=C[C@@H](NS(=O)(=O)c2ccccc2)[C@H](CO)O1)N1CCN(c2ccccc2)CC1 | 0.541% |
| CCCNC(=O)N1C[C@H](C)[C@@H](OC)CN(C)C(=O)c2ccc(NS(=O)(=O)CC(F)(F)F)cc2OC[C@@H]1C | -2.19% |
| O=C(Cc1cccnc1)N1CC(=O)N2[C@@H](CO)[C@H](c3ccc(C#CC4CC4)cc3)[C@@H]2C1 | -8.63% |
| COc1ccc2c3c([nH]c2c1)[C@@H](CO)NCC31CN(S(=O)(=O)c2cccs2)C1 | -6.75% |
| CO[C@H]1O[C@H](CO)[C@@H](OC(=O)Nc2ccc(C(F)(F)F)cc2)[C@H](OC(=O)Nc2ccc3c(c2)OCO3)[C@H]1OC(=O)Nc1ccc2c(c1)OCO2 | 16.4% |
| CN(C)CC#Cc1ccc([C@H]2[C@H]3CN(C(=O)c4cccc(F)c4)CC(=O)N3[C@H]2CO)cc1 | 2.12% |
| N#C[C@@H]1[C@H](c2ccc(-c3cccnc3)cc2)[C@H](CO)N1C(=O)C1CC1 | -3.1% |
| COc1ccc2c3c([nH]c2c1)[C@@H](CO)N(C(=O)c1ccccc1)CC31CCN(Cc2cccnc2)CC1 | 3.57% |
| O=C(O)CCCCCCC(=O)NOCc1ccccc1 | -0.197% |
| O=C(C1CCCCC1)N1C[C@@H]2N[C@H](C1)C2c1ccc(-c2cccc(F)c2)cc1 (stereo not given in full) | 56.1% and 10.9% |
| CCC(=O)N1CC(=O)N2[C@@H](CO)[C@H](c3ccc(C#CC4CCCC4)cc3)[C@@H]2C1 | -2.43% |
| CN(C)CC(=O)N1[C@H](C(=O)NC2CCC2)[C@@H](CO)[C@@H]2Cn3c(ccc(-c4ccc(F)cc4)c3=O)[C@@H]21 | -0.849% |
| CC(C)C#Cc1ccc2c(c1)O[C@@H](CN(C)C(=O)Nc1ccccc1)[C@H](C)CN([C@H](C)CO)S2(=O)=O | 3.59% |
| COCc1cn(CC[C@H]2CC[C@H](NC(=O)Cc3cccnc3)[C@H](CO)O2)nn1 | 1.58% |
| CN1C(=O)c2cc(NC(=O)C3CCCCC3)ccc2OC[C@H]2O[C@@H](CC(=O)NC3CCCC3)CC[C@@H]21 | -2.9% |
